12-hLO inh: qHTS Assay for Inhibitors of 12-hLO (12-human lipoxygenase) | Polyunsaturated fatty acid lipoxygenase ALOX12 (Homo sapiens), P18054 | purified 12-hLO, xylenol orange hydroperoxide absorbance | AID 1452, 2008 | 150,000 tested, 0.12% active | Potency, µM (series often up to 57.1 µM), inactives show top-dose activity change, negative = inhibition, usual class: inhibitors; further: potency means the concentration at half of the fitted maximal effect; nearly all actives have a fitted effect of over 55% in size
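Purified human 12hLO (150 nM final) was preincubated with compounds for 15 min at room temperature in 25 mM Hepes pH 7.0, 0.01% Triton X-100, then reacted with 40 uM arachidonic acid for 30 min. Hydroperoxide was detected with ferrous iron/xylenol orange.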
HPGD block: qHTS Assay for Inhibitors of HPGD (15-Hydroxyprostaglandin Dehydrogenase) | Potency, µM, for inactives: at the top dose activity change, negative = inhibition, actives largely listed as inhibitors | 15-hydroxyprostaglandin dehydrogenase [NAD(+)] (Homo sapiens), P15428 | purified HPGD, NADH fluorescence kinetic, PGE2 substrate | 150,000 tested, 4.3% active; active means well fitted inhibition curve with a large enough effect, not every such curve was filed as active; inconclusive means small, poorly fitted or top-dose-only effect, or another doubt; inactive means no such curve, though single readings can be large or run the other way; further: potency means the concentration at half of the fitted maximal effect
Target sequence (P15428 whole entry, looked up): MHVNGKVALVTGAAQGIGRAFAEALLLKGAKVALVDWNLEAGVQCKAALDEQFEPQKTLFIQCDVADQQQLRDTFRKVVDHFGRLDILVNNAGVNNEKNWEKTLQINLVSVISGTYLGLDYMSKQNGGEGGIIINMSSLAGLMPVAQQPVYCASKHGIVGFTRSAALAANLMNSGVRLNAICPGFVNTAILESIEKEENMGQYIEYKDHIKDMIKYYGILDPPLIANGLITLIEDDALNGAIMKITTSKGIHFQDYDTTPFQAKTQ
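20 nM HPGD preincubated 15 min at room temperature with compound in 50 mM Tris-HCl pH 8, 0.01% Tween 20. Started with 1 mM NAD+ and 30 uM prostaglandin E2; NADH fluorescence (360/450 nm) read 5 times over 30-s intervals, last minus first.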
IMPase cell inh: qHTS Assay for Identifying the Cell-Membrane Permeable IMPase Inhibitors | Inositol monophosphatase 1 (Rattus norvegicus), P97697 | CHO-M1 cells, IP1 accumulation, HTRF TR-FRET ratio | inhibition (IP1 accumulation), % at 46.1 µM | 120,000 tested, under 10 active; active means well fitted curve in the direction sought with a large enough effect in the signal ratio, not every such curve was filed as active; inconclusive means small, poorly fitted or top-dose-only effect, or a change in a side signal; inactive means no such curve, though single readings can be large or run the other way; the % refers to the signal ratio;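 further: cells stimulated with carbachol in lithium chloride buffer; plate controls were DMSO basal wells for no effect and reference inhibitor wells for full effect; higher means more IMPase inhibition seen as more IP1 and lower FRET ratio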
Target sequence (P97697 whole entry, looked up): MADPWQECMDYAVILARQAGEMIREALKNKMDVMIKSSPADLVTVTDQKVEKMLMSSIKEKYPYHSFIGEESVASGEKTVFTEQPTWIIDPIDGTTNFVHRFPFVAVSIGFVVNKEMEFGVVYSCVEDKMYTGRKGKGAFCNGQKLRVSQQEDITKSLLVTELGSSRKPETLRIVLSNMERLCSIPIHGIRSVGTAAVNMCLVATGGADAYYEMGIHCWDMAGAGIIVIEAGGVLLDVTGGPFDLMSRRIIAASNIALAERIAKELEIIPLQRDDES
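Carbachol-driven Gq signalling in CHO-M1 cells (2000/well) generates IP1. Compounds that block IMPase raise IP1 and so reduce the FRET signal from Eu-anti-IP1 and d2-IP1 after a 10 min room-temperature lysis.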
IMPase Li cell: qHTS Assay for Identifying the Cell-Membrane Permeable IMPase Inhibitors: Potentiation with Lithium; CHO-M1 cells, IP1 TR-FRET (IP-One), carbachol + lithium; Potency, µM (titrated, usually from 59.4 µM), for the others: top-dose activity, negative = IMPase inhibition, most hits filed as inhibitors; 210,000 tested, 0.35% active;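 further: IP1 builds up when IMPase is blocked and the TR-FRET signal falls; potency means the concentration at half of the fitted maximal effect; plate controls were basal vehicle for no effect and high inhibitor control for full effect; nearly all actives have a fitted effect of over 50% in size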
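Test compounds were applied to CHO-M1 cells previously cultured for 16–30 h at 2000 per well. A small lithium amount accompanied them; after 30 min at 37C, IP1 was quantified by TR-FRET.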
PNC inhibitor: High Content Assay for Compounds that inhibit the Assembly of the Perinucleolar Compartment | PC3M PTB-GFP, PNC prevalence imaging, 16 h; stronger effect = lower value | 140,000 tested, 3.1% active | activity change (PNC), negative = inhibition, % at 10 µM;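 active means readout at or below -70, meaning at least 70% loss of cells showing the perinucleolar compartment, a nuclear body marking cancer cells; inconclusive means readout between -30 and a set limit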;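 further: plate controls were DMSO wells for no effect and camptothecin positive control wells for full effect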
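Read-out is percentage of cells bearing a perinucleolar compartment, from automated 20x imaging of fixed, Hoechst-stained PC3M PTB-GFP cells. Cells were seeded 4 h, then exposed 16 h to compound (23 nl of library stock) in duplicate plates.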
15-hLO-2 inh: qHTS Assay for Inhibitors of 15-hLO-2 (15-human lipoxygenase 2); Polyunsaturated fatty acid lipoxygenase ALOX15B (Homo sapiens), O15296; Potency, µM (doses to about 57.1 µM), inactives show at the highest dose activity change, negative = inhibition, most hits filed as inhibitors; purified 15hLO-2, xylenol orange hydroperoxide absorbance; 110,000 tested, 0.56% active; further: potency means the concentration at half of the fitted maximal effect; nearly all actives have a fitted effect of over 60% in size
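Screening format was qHTS against 50 nM purified 15hLO-2 in Hepes pH 7.5 with detergent. Activity follows hydroperoxide formation from 45 uM arachidonic acid, measured as 573:405 nm absorbance ratio of the ferric-xylenol orange complex.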
* hit, by the source's call; ? = inconclusive; . = no result shown; [ ] = dose if it differs, or a comment. Shown are actives, neighbours in structure and some others; about 5.4% of the full set was active somewhere. Unless noted, the call rests on the fitted dose curve; in most records, active means well fitted curve in the direction sought with a large enough effect; inconclusive means small, poorly fitted or top-dose-only effect, or another doubt; inactive means no such curve, though single readings can be large; an effect the other way counts as inactive or inconclusive. Unless noted, on the % scale 0 is the no-effect control and ±100 the full control effect.

SMILES	12-hLO inh	HPGD block	IMPase cell inh	IMPase Li cell	PNC inhibitor	15-hLO-2 inh
C=C1C(c2ccc(C)cc2)=CCc2cc(C)cc(C)c21	.	.	.	13%	.	.
CCOC(=O)c1c(NC(=O)C2CCCO2)sc2c1CCC2 (stereo not given)	-11%	-19%	?	13%[38.3 µM]	?	17%
COc1cc(C2CC(=O)N3CN(Cc4ccco4)CSC3=C2C#N)ccc1OCc1ccccc1 (stereo not given)	-19%	25µM*	2	15%[38.3 µM]	-23	?
NC1=NC(=O)/C(=C/c2cn(Cc3ccccc3)c3ccccc23)S1	-20%	28µM*	0	6%	-9	.
C=CCn1c(SCC(=O)c2ccccc2)nnc1-c1cc2ccccc2o1	-5%	14µM*	-3	8%[38.3 µM]	?	-22%
CCCCC/C=C\C/C=C\C=C\[C@@H](O)C/C=C\CCCC(=O)O	-2%	-8%	.	-1%	.	.
O=C(NC1CC1)C1CCN(c2ccc(S(=O)(=O)N3CCOCC3)cc2Cl)CC1	5%	25µM*	3	0%[38.3 µM]	-2	-3%
CCOC(=O)CNS(=O)(=O)c1ccc(C)cc1	-3%	-3%	.	-2%	-113*	.
O=C(O)c1c2c(c(O)c3c1CN(C1CCCCC1)CO3)OCN(C1CCCCC1)C2	-5%[11.4 µM]	-13%	.	2%	.	6%[11.4 µM]
Cn1cc(Br)c(C(=O)N/N=C/c2cccc(OC3CSC3)c2)n1	0%	?	.	20%	41	.
S=c1[nH]nc(-c2cc(-c3ccco3)[nH]n2)n1-c1ccccc1Cl	?	32µM*	-10	-13%[38.3 µM]	32	-29%
COCCn1c(SCc2nnc(-c3ccccc3)o2)nc2sc3c(c2c1=O)CCC3	-8%	7.1µM*	9	22%[38.3 µM]	51	1%
COc1ccc2c(Cl)c(C(=O)NCC3CCCO3)sc2c1Cl (stereo not given)	-2%	-17%	.	-18%	6	.
O=S1(=O)CCC(NC(=S)N2CCOCC2)C1 (stereo not given)	-2%	-7%	.	-8%	-102*	.
Cc1ccc(C(=O)NC(=S)Nc2ccccc2C(F)(F)F)cc1C	22µM*	-21%	-3	17%[38.3 µM]	72	25µM*
COC(=O)/C=c1\sc2ncnn2c1=O	6%	?	-1	5%	-81*	3%
CCCS(=O)(=O)NCCc1cc2ccc(C)cc2[nH]c1=O	-2%	?	-6	2%	28	.
COc1cc(C(C(=O)NC(C)(C)C)N(Cc2ccc3c(c2)OCO3)C(=O)c2cnccn2)cc(OC)c1OC (stereo not given)	4%	-10%	5	43%[38.3 µM]	-21	-13%
CC1(C)S[C@@H]2[C@H](NC(=O)C3(N)CCCCC3)C(=O)N2[C@@H]1C(=O)O	-1%[11.4 µM]	-10%	.	-6%	.	0%[11.4 µM]
COc1ccc(C2(C(=O)Nc3nncs3)CCCC2)cc1	4%	-10%	-13	5%[38.3 µM]	-80*	-1%
Cc1ccc(C(=O)NCCSCc2ccc(Cl)cc2Cl)cc1[N+](=O)[O-]	-6%	?	.	8%	-12	.
Cc1cc(C)n2nc(SCc3nnc(SCc4ccccc4Cl)s3)nc2n1	0%	28µM*	-2	-6%	?	-7%
COc1cc(O)c2c(O)c3c(c4c2c1[C@@]1(C4)C(C)=CCCC1(C)C)[C@H](O)[C@@]1(O)CC(=O)C(C(N)=O)=C(O)[C@]1(O)C3=O	-28%[11.4 µM]	-23%	.	-3%	.	?
COc1cc(N)c(Cl)cc1C(=O)N[C@H]1CCN(CCCOc2ccc(F)cc2)C[C@@H]1OC	-3%	-16%	5	27%	.	43%
CC1(C)COCN1COC1CCCCC1	2%[11.4 µM]	-6%	.	5%	.	0%[11.4 µM]
O=C(CCc1ccc(S(=O)(=O)NCc2ccccc2)cc1)NCC1CCCO1 (stereo not given)	0%	-6%	.	-9%	-106*	.
